# Laboratory results published in PubChem BioAssay (NCI).
# Where “and” joins values, the source holds several entries; their conditions need not be identical. Equal entries are not always repeated. The panel holds about 79,000 compounds, 15% with a hit somewhere; the sample as a whole holds those more often. Some compounds were tested as several samples or in several runs, with calls that do not always agree. Calls of active or inactive are those of the source. No stated cut-off is given here; in the data, active means growth inhibition above about 70%; inactive means the rest.
# What was measured:
# [1] = NCI Yeast Anticancer Drug Screen. Data for the rad52 strain (AID 147);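 further: 0% = growth of vehicle-treated control cultures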; conditions: S. cerevisiae rad52 mutant growth inhibition, stronger effect = higher value
# Outline: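 Screen used a yeast mutant impaired in DNA repair. After compound exposure, growth was measured. Values reflect inhibition compared with vehicle-treated cells.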
# [2] = NCI Yeast Anticancer Drug Screen. Data for the wt1 strain (AID 149);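 further: 0% = growth of vehicle-treated wt1 cultures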; conditions: S. cerevisiae wt1 strain (SPY 50644) growth inhibition, stronger effect = higher value
# Outline: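 Using yeast strain wt1, compound-induced growth inhibition was determined against vehicle-treated cultures.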
# [3] = NCI Yeast Anticancer Drug Screen. Data for the mgt1 strain (AID 153); conditions: S. cerevisiae mgt1 mutant growth inhibition, stronger effect = higher value
# Outline: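 Genetically defined yeast (mgt1) treated with compound; inhibition of growth expressed against vehicle-treated controls.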
# [4] = NCI Yeast Anticancer Drug Screen. Data for the rad50 strain (AID 155);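 further: 0% = growth of vehicle-only cultures of the same strain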; conditions: S. cerevisiae rad50 strain growth inhibition, stronger effect = higher value
# Outline: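 Relative growth inhibition (compound vs vehicle) was measured in yeast with a defined repair-gene alteration.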
# [5] = NCI Yeast Anticancer Drug Screen. Data for the mec2-1 strain (AID 157); conditions: S. cerevisiae mec2-1 strain, stronger effect = higher value
# Outline: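 Readout is yeast growth inhibition, normalised to vehicle-treated controls, in the mec2-1 strain exposed to compound.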
# [6] = NCI Yeast Anticancer Drug Screen. Data for the rad14 strain (AID 159);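 further: 0% = growth of vehicle-treated control cultures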; conditions: S. cerevisiae rad14 strain growth inhibition, stronger effect = higher value
# Outline: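 Screen for anticancer potential: a yeast strain altered in DNA damage repair is grown with compound, and reduced growth is quantified against vehicle controls.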
# [7] = NCI Yeast Anticancer Drug Screen. Data for the sgs1 mgt1 strain (AID 161);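 further: 0% = growth of cultures given vehicle only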; conditions: S. cerevisiae sgs1 mgt1 strain, stronger effect = higher value
# Outline: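 Compounds are added to genetically altered yeast, and growth is compared with cultures given vehicle alone to give percent inhibition.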
# [8] = NCI Yeast Anticancer Drug Screen. Data for the CLN2oe strain (AID 163);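 further: 0% = growth of vehicle-only control cultures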; conditions: S. cerevisiae CLN2oe strain, stronger effect = higher value
# Outline: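 Values reflect how much compound exposure reduced yeast growth, referenced to vehicle-exposed cells. Assay organism is a strain with a defined genetic change affecting cell-cycle control.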
# [9] = NCI Yeast Anticancer Drug Screen. Data for the bub3 strain (AID 167); conditions: S. cerevisiae bub3 mutant strain, stronger effect = higher value
# Outline: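 Screening used yeast with an engineered genetic alteration affecting cell cycle control. Compound-exposed cultures were compared with vehicle cultures, and reduced growth was taken as inhibition.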
# [10] = NCI Yeast Anticancer Drug Screen. Data for the wt2 strain (AID 169);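 further: 0% = growth of vehicle-treated yeast cultures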; conditions: S. cerevisiae wt2 strain growth inhibition, stronger effect = higher value
# Outline: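 Values express reduction in yeast growth under compound treatment, referenced to vehicle-treated cells.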
# [11] = NCI Yeast Anticancer Drug Screen. Data for the mlh1 strain (AID 171);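 further: 0% = growth of vehicle-treated control cultures of the same strain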; conditions: S. cerevisiae mlh1 strain growth inhibition, stronger effect = higher value
# Outline: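 Steps: expose the defined-mutant yeast strain to compound; expose a parallel culture to vehicle; measure growth; express compound effect as inhibition relative to the vehicle culture.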
# [12] = NCI Yeast Anticancer Drug Screen. Data for the sgs1 strain (AID 173);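 further: 0% = growth of vehicle-only control cultures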; conditions: S. cerevisiae sgs1 mutant, stronger effect = higher value
# Outline: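 Treat defined-mutant yeast with compound; measure growth; calculate inhibition relative to vehicle-treated cells.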
# [13] = NCI Yeast Anticancer Drug Screen. Data for the mlh1 rad18 strain (AID 175); conditions: S. cerevisiae mlh1 rad18 strain growth inhibition, stronger effect = higher value
# Outline: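 Test agents were incubated with a yeast strain of defined genotype (DNA damage repair defect). Inhibition of growth was derived by comparison with vehicle-exposed cultures.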
# [14] = NCI Yeast Anticancer Drug Screen. Data for the rad18 strain (AID 177); conditions: S. cerevisiae rad18 mutant growth inhibition, stronger effect = higher value
# Outline: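 A genetically defined yeast mutant impaired in DNA damage repair was treated with test compounds, then its growth was measured against cultures receiving vehicle alone.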
# [15] = NCI Yeast Anticancer Drug Screen. Data for the cln2 rad14 strain (AID 165);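 further: 0% = growth equal to vehicle treated cultures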; conditions: S. cerevisiae cln2 rad14 strain, stronger effect = higher value
# Outline: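 Relative to vehicle controls, growth inhibition of compound-treated cln2 rad14 yeast was recorded.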
# [16] = at 5.0 µM (retest, dose inferred, filed as 0.5)
# [17] = at 50.0 µM (retest, dose inferred, filed as 5.0)
smiles,measurement,setting,value
NC1CCCCC1N.Nc1c(N=Nc2ccc(-c3ccc(N=Nc4cc(S(=O)(=O)[O-])c5ccccc5c4N)cc3)cc2)cc(S(=O)(=O)[O-])c2ccccc12.[OH3+].[OH3+].[Pt+4],growth inhibition,[1]; at 1.2 µM,0% (inactive)
same,growth inhibition,[1]; at 3.7 µM,4% (inactive)
same,growth inhibition,[1]; at 11.0 µM,47% (inactive)
same,growth inhibition,[1]; at 33.0 µM,80% (active)
same,growth inhibition,[1]; at 100.0 µM,65% (inactive)
same,growth inhibition,[2]; at 1.2 µM,1% (inactive)
same,growth inhibition,[2]; at 3.7 µM,-43% (inactive)
same,growth inhibition,[2]; at 11.0 µM,26% (inactive)
same,growth inhibition,[2]; at 33.0 µM,35% (inactive)
same,growth inhibition,[2]; at 100.0 µM,92% (active)
same,growth inhibition,[3]; at 1.2 µM,1% (inactive)
same,growth inhibition,[3]; at 3.7 µM,12% (inactive)
same,growth inhibition,[3]; at 11.0 µM,90% (active)
same,growth inhibition,[3]; at 33.0 µM,94% (active)
same,growth inhibition,[3]; at 100.0 µM,84% (active)
same,growth inhibition,[4]; at 1.2 µM,2% (inactive)
same,growth inhibition,[4]; at 3.7 µM,1% (inactive)
same,growth inhibition,[4]; [16],1% (inactive)
same,growth inhibition,[4]; at 11.0 µM,28% (inactive)
same,growth inhibition,[4]; at 33.0 µM,89% (active)
same,growth inhibition,[4]; [17],83% (active)
same,growth inhibition,[4]; at 50.0 µM,86.7% (active)
same,growth inhibition,[4]; at 100.0 µM,70% (active)
same,growth inhibition,[5]; at 1.2 µM,0% (inactive)
same,growth inhibition,[5]; at 3.7 µM,9% (inactive)
same,growth inhibition,[5]; [16],88% (active)
same,growth inhibition,[5]; at 11.0 µM,66% (inactive)
same,growth inhibition,[5]; at 33.0 µM,92% (active)
same,growth inhibition,[5]; [17],84% (active)
same,growth inhibition,[5]; at 50.0 µM,80.9% (active)
same,growth inhibition,[5]; at 100.0 µM,77% (active)
same,growth inhibition,[6]; at 1.2 µM,2% (inactive)
same,growth inhibition,[6]; at 3.7 µM,13% (inactive)
same,growth inhibition,[6]; at 11.0 µM,85% (active)
same,growth inhibition,[6]; at 33.0 µM,94% (active)
same,growth inhibition,[6]; at 100.0 µM,81% (active)
same,growth inhibition,[7]; [16],38% (inactive)
same,growth inhibition,[7]; [17],89% (active)
same,growth inhibition,[7]; at 50.0 µM,84.9% (active)
same,growth inhibition,[8]; at 1.2 µM,1% (inactive)
same,growth inhibition,[8]; at 3.7 µM,-1% (inactive)
same,growth inhibition,[8]; at 11.0 µM,22% (inactive)
same,growth inhibition,[8]; at 33.0 µM,89% (active)
same,growth inhibition,[8]; at 100.0 µM,63% (inactive)
same,growth inhibition,[9]; at 1.2 µM,-1% (inactive)
same,growth inhibition,[9]; at 3.7 µM,-1% (inactive)
same,growth inhibition,[9]; [16],91% (active)
same,growth inhibition,[9]; at 11.0 µM,54% (inactive)
same,growth inhibition,[9]; at 33.0 µM,90% (active)
same,growth inhibition,[9]; [17],83% (active)
same,growth inhibition,[9]; at 50.0 µM,82.5% (active)
same,growth inhibition,[9]; at 100.0 µM,68% (inactive)
same,growth inhibition,[10]; at 1.2 µM,-1% (inactive)
same,growth inhibition,[10]; at 3.7 µM,10% (inactive)
same,growth inhibition,[10]; at 11.0 µM,86% (active)
same,growth inhibition,[10]; at 33.0 µM,90% (active)
same,growth inhibition,[10]; at 100.0 µM,70% (active)
same,growth inhibition,[11]; at 1.2 µM,-1% (inactive)
same,growth inhibition,[11]; at 3.7 µM,7% (inactive)
same,growth inhibition,[11]; at 11.0 µM,81% (active)
same,growth inhibition,[11]; at 33.0 µM,90% (active)
same,growth inhibition,[11]; at 100.0 µM,65% (inactive)
same,growth inhibition,[12]; at 1.2 µM,4% (inactive)
same,growth inhibition,[12]; at 3.7 µM,22% (inactive)
same,growth inhibition,[12]; at 11.0 µM,95% (active)
same,growth inhibition,[12]; at 33.0 µM,93% (active)
same,growth inhibition,[12]; at 100.0 µM,80% (active)
same,growth inhibition,[13]; [16],77% (active)
same,growth inhibition,[13]; [17],78% (active)
same,growth inhibition,[13]; at 50.0 µM,85.2% (active)
same,growth inhibition,[14]; at 1.2 µM,1% (inactive)
same,growth inhibition,[14]; at 3.7 µM,-2% (inactive)
same,growth inhibition,[14]; at 11.0 µM,25% (inactive)
same,growth inhibition,[14]; at 33.0 µM,88% (active)
same,growth inhibition,[14]; at 100.0 µM,71% (active)
O=C1Nc2ccccc2/C1=C/c1ccccc1,growth inhibition,[1]; at 1.2 µM,-2% (inactive)
same,growth inhibition,[1]; at 3.7 µM,-1% (inactive)
same,growth inhibition,[1]; at 11.0 µM,7% (inactive)
same,growth inhibition,[1]; at 33.0 µM,37% (inactive)
same,growth inhibition,[1]; at 100.0 µM,80% (active)
same,growth inhibition,[2]; at 1.2 µM,-1% (inactive)
same,growth inhibition,[2]; at 3.7 µM,-2% (inactive)
same,growth inhibition,[2]; at 11.0 µM,0% (inactive)
same,growth inhibition,[2]; at 33.0 µM,6% (inactive)
same,growth inhibition,[2]; at 100.0 µM,34% (inactive)
same,growth inhibition,[3]; at 1.2 µM,-6% (inactive)
same,growth inhibition,[3]; at 3.7 µM,-22% (inactive)
same,growth inhibition,[3]; at 11.0 µM,-8% (inactive)
same,growth inhibition,[3]; at 33.0 µM,17% (inactive)
same,growth inhibition,[3]; at 100.0 µM,71% (active)
same,growth inhibition,[4]; at 1.2 µM,-3% (inactive)
same,growth inhibition,[4]; at 3.7 µM,1% (inactive)
same,growth inhibition,[4]; [16],-113% (inactive) and -24% (inactive)
same,growth inhibition,[4]; at 11.0 µM,3% (inactive)
same,growth inhibition,[4]; at 33.0 µM,39% (inactive)
same,growth inhibition,[4]; [17],-9% (inactive) and 10% (inactive)
same,growth inhibition,[4]; at 50.0 µM,81.6% (active) and 98% (active)
same,growth inhibition,[4]; at 100.0 µM,82% (active)
same,growth inhibition,[5]; at 1.2 µM,-3% (inactive)
same,growth inhibition,[5]; at 3.7 µM,-5% (inactive)
same,growth inhibition,[5]; [16],-53% (inactive) and -11% (inactive)
same,growth inhibition,[5]; at 11.0 µM,-8% (inactive)
same,growth inhibition,[5]; at 33.0 µM,4% (inactive)
same,growth inhibition,[5]; [17],-56% (inactive) and 30% (inactive)
same,growth inhibition,[5]; at 50.0 µM,66.6% (inactive) and 97.2% (active)
same,growth inhibition,[5]; at 100.0 µM,51% (inactive)
same,growth inhibition,[6]; at 1.2 µM,-4% (inactive)
same,growth inhibition,[6]; at 3.7 µM,6% (inactive)
same,growth inhibition,[6]; at 11.0 µM,-2% (inactive)
same,growth inhibition,[6]; at 33.0 µM,14% (inactive)
same,growth inhibition,[6]; at 100.0 µM,73% (active)
same,growth inhibition,[7]; [16],-69% (inactive) and -10% (inactive)
same,growth inhibition,[7]; [17],-52% (inactive) and 29% (inactive)
same,growth inhibition,[7]; at 50.0 µM,57.1% (inactive) and 96.2% (active)
same,growth inhibition,[8]; at 1.2 µM,-9% (inactive)
same,growth inhibition,[8]; at 3.7 µM,-9% (inactive)
same,growth inhibition,[8]; at 11.0 µM,-12% (inactive)
same,growth inhibition,[8]; at 33.0 µM,-1% (inactive)
same,growth inhibition,[8]; at 100.0 µM,17% (inactive)
same,growth inhibition,[15]; [16],-67% (inactive) and -49% (inactive)
same,growth inhibition,[15]; [17],-83% (inactive) and -8% (inactive)
same,growth inhibition,[15]; at 50.0 µM,-40.7% (inactive) and 70.8% (active)
same,growth inhibition,[9]; at 1.2 µM,-9% (inactive)
same,growth inhibition,[9]; at 3.7 µM,-14% (inactive)
same,growth inhibition,[9]; [16],-46% (inactive) and -21% (inactive)
same,growth inhibition,[9]; at 11.0 µM,-5% (inactive)
same,growth inhibition,[9]; at 33.0 µM,9% (inactive)
same,growth inhibition,[9]; [17],-62% (inactive) and 22% (inactive)
same,growth inhibition,[9]; at 50.0 µM,15.8% (inactive) and 98% (active)
same,growth inhibition,[9]; at 100.0 µM,51% (inactive)
same,growth inhibition,[10]; at 1.2 µM,-3% (inactive)
same,growth inhibition,[10]; at 3.7 µM,-3% (inactive)
same,growth inhibition,[10]; at 11.0 µM,2% (inactive)
same,growth inhibition,[10]; at 33.0 µM,35% (inactive)
same,growth inhibition,[10]; at 100.0 µM,88% (active)
same,growth inhibition,[11]; at 1.2 µM,-5% (inactive)
same,growth inhibition,[11]; at 3.7 µM,10% (inactive)
same,growth inhibition,[11]; at 11.0 µM,-5% (inactive)
same,growth inhibition,[11]; at 33.0 µM,30% (inactive)
same,growth inhibition,[11]; at 100.0 µM,81% (active)
same,growth inhibition,[12]; at 1.2 µM,0% (inactive)
same,growth inhibition,[12]; at 3.7 µM,2% (inactive)
same,growth inhibition,[12]; at 11.0 µM,10% (inactive)
same,growth inhibition,[12]; at 33.0 µM,47% (inactive)
same,growth inhibition,[12]; at 100.0 µM,84% (active)
same,growth inhibition,[13]; [16],-122% (inactive) and -22% (inactive)
same,growth inhibition,[13]; [17],-79% (inactive) and 51% (inactive)
same,growth inhibition,[13]; at 50.0 µM,63.5% (inactive) and 96.8% (active)
same,growth inhibition,[14]; at 1.2 µM,0% (inactive)
same,growth inhibition,[14]; at 3.7 µM,-1% (inactive)
same,growth inhibition,[14]; at 11.0 µM,8% (inactive)
same,growth inhibition,[14]; at 33.0 µM,52% (inactive)
same,growth inhibition,[14]; at 100.0 µM,86% (active)
